# Compounds with a hit are over-represented: about 3.9% of the library has one in this group of screens.
# D1 ag – human D1 receptor agonism. P21728. 360,000 tested, 1% active. activation, % at 2 µM. HEK293 T-REx D1 cells, calcium flux, agonist mode. AID 504660; in the data active = activation above about 30%; also: 0% is about no effect
#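 Agonism was scored from calcium flux recorded over 180 s (1 read/s) after pintool compound addition, following a 10-cycle baseline. Cells were inducible force-coupled HEK293 TREx D1, plated overnight at 30 C and loaded with no-wash calcium dye.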
# D1 potentiator – potentiators of human D1 dopamine receptor; P21728; HEK293 TREx D1 cells, calcium flux, dopamine EC20 potentiation; potentiation, % at 10 µM; 360,000 tested, 0.036% active; AID 504651; in the data active = potentiation above about 30%; also: 0% is about no effect
# Eya2 inh – Eya2 (human) phosphatase inhibition | recombinant Eya2, OMFP fluorescence dephosphorylation (OMFP is methylfluorescein phosphate) | 330,000 tested, 0.006% active | Potency, µM (highest dose often 76.9 µM), for inactives: at the highest dose activity, negative = inhibition, hits mostly inhibitors | O00167 | AID 488837; also: potency is read from the fitted curve at half-maximal effect; % is scaled to controls: 0 for no effect and ±100 for the full control effect
#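 Eya2 protein (added as 0.2 uM solution) was preincubated with compound for 10 min at ambient temperature in 50 mM HEPES pH 7.5, 50 mM NaCl, 5 uM MgCl2, 0.05% BSA, 1 mM DTT. OMFP (added at 50 uM) then reacted 10 min; fluorescence read at 485/525 nm.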
# USP2a inh – blocks human ubiquitin-specific protease USP2a; Potency, µM (doses to about 38.3 µM), inactives show at the highest dose activity change, negative = inhibition, usual class: inhibitors; AID 463254; USP2 core, Ub-CHOP2 coupled fluorogenic reporter, 485/531; 330,000 tested, 0.01% active; O75604;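 also: potency is read from the fitted curve at half-maximal effect; plate controls were DMSO wells for no effect and full inhibition by NEM control for full effect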
# Target sequence (O75604 whole entry, looked up): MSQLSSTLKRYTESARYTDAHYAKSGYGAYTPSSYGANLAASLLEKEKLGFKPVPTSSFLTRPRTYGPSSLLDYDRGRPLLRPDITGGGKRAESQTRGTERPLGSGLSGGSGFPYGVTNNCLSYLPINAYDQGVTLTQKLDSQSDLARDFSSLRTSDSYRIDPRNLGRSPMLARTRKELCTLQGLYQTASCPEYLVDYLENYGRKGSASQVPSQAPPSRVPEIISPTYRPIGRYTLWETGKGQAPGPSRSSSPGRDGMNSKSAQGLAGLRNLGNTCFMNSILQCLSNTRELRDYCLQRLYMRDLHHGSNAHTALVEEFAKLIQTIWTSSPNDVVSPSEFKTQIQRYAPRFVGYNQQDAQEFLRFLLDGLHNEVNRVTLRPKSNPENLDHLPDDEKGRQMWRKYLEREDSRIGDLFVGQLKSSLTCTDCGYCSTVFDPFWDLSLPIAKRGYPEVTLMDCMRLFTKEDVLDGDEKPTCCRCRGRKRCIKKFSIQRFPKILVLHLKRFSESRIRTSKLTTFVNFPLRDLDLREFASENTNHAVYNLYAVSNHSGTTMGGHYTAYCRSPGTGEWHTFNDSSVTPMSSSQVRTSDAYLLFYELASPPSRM
#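 Cell-free coupled assay: 10nM USP2 core preincubated 30min RT with compound in Tris-HCl pH 8.0/CaCl2/CHAPS buffer, then 25nM Ub-CHOP2 and 25nM reporter substrate; fluorescence (Ex 485/Em 531) read after 60min RT, normalized to NEM inhibition, concentration-response curves fitted.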
# D1 antag – human D1 dopamine receptor antagonism. P21728. HEK293 TREx D1 cells, calcium flux, dopamine EC80; stronger effect = lower value. activity change, negative = inhibition, % at 10 µM. 360,000 tested, 3.2% active. AID 504652; in the data active = activity change below about -30%; also: % is scaled to controls: 0 for no effect and ±100 for the full control effect
#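 Compound effects on dopamine-evoked calcium signalling were measured in tetracycline-induced HEK293 Trex D1 cells. Dopamine at EC80 followed a 180 s compound pre-read, and fluorescence was tracked kinetically for 180 s more.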
# GALK inh – galactokinase (human) inhibition. Potency, µM (highest dose often 57.5 µM), without a hit: top-dose activity change, negative = inhibition, most hits filed as inhibitors. Purified GALK, Kinase-Glo residual ATP luminescence. 270,000 tested, 0.007% active; also: potency is read from the fitted curve at half-maximal effect; % is scaled to controls: 0 for no effect and ±100 for the full control effect
#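 5 nM enzyme, 35 uM ATP, 100 uM galactose, 20 mM HEPES pH8.0, 5 mM MgCl2; 1 h RT; residual ATP by Kinase-Glo Plus luminescence, qHTS format.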
# Starred values were filed as active, the others as inactive; ? = inconclusive; . = no result given. Unless noted, calls follow the shape of the dose curve; as a rule, active = well fitted inhibition curve with a large enough effect; inconclusive = small, poorly fitted or top-dose-only effect, or effect the other way; inactive = flat fitted curve, though single readings scatter.
SMILES,D1 ag,D1 potentiator,Eya2 inh,USP2a inh,D1 antag,GALK inh
CN(C)c1ccc(NC(=O)CN2CCC(O)(c3ccccc3)CC2)cc1,1.8,-4.7,1.6%,-0.4%,-4.6,4.1%
COc1ccc(-n2c(=O)c3c4c(sc3n(Cc3ccccc3)c2=O)CN(C(C)=O)CC4)cc1OC,0.0,-0.8,.,.,20.8,.
COc1ccc(-c2nc(C)c(CCNC(=O)C(=O)Nc3cccc(F)c3)s2)cc1OC,2.5,-4.4,.,.,-12.4,.
O=C1CCCc2ccccc2N1Cc1ccc(Cl)cc1Cl,34.5*,-2.5,0.8%,2.4%,60.9,-0.2%
COc1ccc(/C=N/Nc2nnc(-c3ncc[nH]3)c3ccccc23)cc1,1.0,-2.8,-6.4%,0.8%,-7.4,-1.4%
CCNC(C(=O)c1c[nH]c2c(CC)cccc12)c1ccccc1 (configuration not stated),63.0*,-6.2,-6.1%,0.1%,-10.9,17.1%
Cc1ccc2c(Sc3ccccc3)c(C(=O)NCc3ccccc3F)[nH]c2c1,0.6,-0.9,.,.,-43.9*,.
Cc1nc2ccc(NC(=O)c3ccc(Br)o3)cc2s1,8.9,-4.0,-2.8%,1.8%,-31.0*,3.3%
CCOC(=O)c1ccc(NC(=O)Nc2ccc(Cl)cn2)cc1,0.4,2.5,-0.8%,-7.5%,-32.8*,-2.7%
O=C(CCN1CCOCC1)N1c2ccccc2Sc2ccc(Cl)cc21,0.8,-9.9,-15.7%,-2.5%,-22.5,-0.3%
CSCCC(NC(=O)c1ccco1)C(=O)Nc1ccc(C)cn1 (configuration not stated),0.5,-19.3,-7.0%,2.0%,-34.8*,.
Cc1cccc(-n2c(C)nc3cc(C(=O)NCCC4=CCCCC4)ccc32)c1,0.4,0.1,.,.,1.3,.
NC(=O)C1CCN(C(=O)C2CC(=O)N(c3ccc4c(c3)OCCO4)C2)CC1 (configuration not stated),-0.2,-13.0,-1.2%,2.0%,-34.1*,.
O=C(Cn1cc(S(=O)(=O)N2CCN(c3ccccc3F)CC2)c2ccccc2c1=O)Nc1cccc(C(F)(F)F)c1,5.4,-1.8,.,.,-3.0,.
Cc1ccc(C2=NN(C(=O)CN3C(=O)c4ccccc4S3(=O)=O)C(c3ccco3)C2)cc1 (configuration not stated),1.3,-6.1,5.3%,-2.4%,-76.4*,9.3%
Cc1c(OC(C)C(=O)NC2CC(C)(C)NC(C)(C)C2)ccc2c3c(c(=O)oc12)CCC3 (configuration not stated),2.2,-5.2,6.6%,1.5%,-48.9*,0.6%
Cc1ccc(NC(=O)CN2C(=O)COc3ccc(S(=O)(=O)N4CCCC4)cc32)c(C)c1,2.5,-9.7,3.6%,2.7%,-47.3*,-0.4%
COC(=O)c1c(C)oc2ccc(N(C(C)=O)S(=O)(=O)c3ccccc3)cc12,2.3,-9.9,20.9%,0.5%,-66.3*,0.0%
CCOc1ccc(C(C)C)cc1S(=O)(=O)Nc1cccc(-c2ccc(N3CCOCC3)nn2)c1,-0.7,-0.8,.,.,-0.6,.
FC(F)(F)c1cccc(Nc2nc3nonc3nc2Nc2ccc(Cl)cc2)c1,51.4*,-4.8,.,.,-47.8*,.
Cc1ccc(S[C@@H](CCN2CC[C@H](C)CCC2=O)c2ccccc2)cc1,4.0,-8.1,-7.9%,-2.7%,-4.4,.
Cc1oc(-c2ccccc2Cl)nc1CS(=O)(=O)CC(=O)NC(C)CCc1ccccc1 (configuration not stated),21.8,0.8,.,.,-3.6,.
CCCCSCCCNC(=O)CN1C(=O)c2cccnc2Oc2ccc(Cl)cc21,3.4,-1.9,.,.,-22.3,.
Cc1cc2c(cc1S(=O)(=O)N(C)CC(=O)Nc1ccc(C#N)cc1)OCC(=O)N2,2.2,-4.8,.,.,-54.9*,.
O=C(Nc1ccccc1)c1ccc(-c2ccccc2C(F)(F)F)o1,-0.9,-1.6,-16.2%,2.2%,14.0,.
SMILES,D1 ag,D1 potentiator,Eya2 inh,USP2a inh,D1 antag,GALK inh
COc1ccc(NCc2nnc(SCC(=O)c3ccc(OC)cc3)n2C)cc1,2.5,-8.8,-2.6%,-3.8%,-32.5*,-4.1%
O=C(CCCCl)Oc1ccc2cc(-c3ccc4ccccc4n3)c(=O)oc2c1,50.9*,-2.9,7.1%,5.0%,-3.6,.
COc1ccc(CCC(=O)Nc2cccc(Cl)c2)cc1,11.0,-8.3,5.0%,3.8%,-44.9*,-1.7%
COc1ccc(-n2nnnc2SCC(=O)NCc2ccco2)cc1OC,0.8,-2.3,7.0%,1.1%,-16.0,1.3%
CCCOc1ccc(-c2nonc2NC(=O)COc2ccc(C)cc2)cc1OCCC,4.2,-1.8,.,.,8.6,.
CCOc1cc(/C=C2\CCCc3c2nc2ccccc2c3C(=O)O)ccc1OC,411.2*,17.9,?,?,-6.1,-2.8%
CC(=O)Nc1ccc(-c2cc(C(=O)O)c3c(-c4ccccc4)[nH]nc3n2)cc1,1.0,-0.1,.,.,-39.4*,.
N[C@H](CSCc1ccccc1)C(=O)Nc1ccc([N+](=O)[O-])cc1,6.9,-7.3,6.2%,3.2%,-33.4*,.
Cc1cc(NC(=O)c2ccc(NC(=O)CCS(=O)(=O)c3cccs3)cc2)ccc1Br,6.9,-1.8,.,.,-38.0*,.
O=S(=O)(c1ccc2c(c1)OCCO2)N1CCN(S(=O)(=O)c2cccc[n+]2[O-])CC1,0.2,1.6,.,.,-28.5,.
COc1ccccc1NC(=O)CSCc1cc(=O)c2cccc(Cl)c2[nH]1,1.2,-0.8,.,.,-47.6*,.
COc1ccc(C(=O)NC(=S)N2CCN(c3ccc([N+](=O)[O-])cc3)CC2)cc1,4.8,-4.9,-6.6%,3.9%,-30.6*,5.4%
CCCCOC(=O)c1ccc(Nc2nc3ccccc3c3nnc(C)n23)cc1,5.3,-4.2,.,.,-55.2*,.
CC(=O)Nc1ccc(S(=O)(=O)Oc2ccc3c(c2)C(C)=CC(C)(C)N3)cc1,19.6,-5.4,-1.3%,0.0%,-41.6*,0.2%
Cc1nc(-c2ccccc2)sc1CCNC(=O)C(=O)Nc1ccc2c(c1)OCCO2,6.9,0.5,.,.,-45.4*,.
Cc1ccc(N(C)S(=O)(=O)c2ccc(-c3coc(C)n3)cc2)cc1,0.4,-5.5,.,.,-38.6*,.
CCC(C)NC(=O)c1cc(Sc2cccc(Cl)c2)nc2ccccc12 (configuration not stated),19.0,-2.5,.,.,-61.0*,.
COc1ccc(NC(=O)NCCCN2CCN(c3ccccc3F)CC2)cc1,6.5,-13.0,4.4%,0.7%,-86.2*,3.7%
Cc1ccc(S(=O)(=O)Nc2cc(Cl)ccc2-n2cncn2)cc1,1.3,2.3,-9.4%,1.7%,-38.4*,.
O=C(c1ccccc1)c1ccc(OCCn2cnc3ccccc3c2=O)cc1,2.0,-5.8,-9.6%,2.1%,-28.6,.

# Screening results as filed in PubChem BioAssay.
